Experimental findings from PubChem BioAssay (NCATS) are described below.

Inconclusive results are not listed. Active and inactive are the calls of the source. Unless noted, the rule behind the calls is not given here.

A short description of assay [1]: qHTS profiling of the MIPE4 collection as inhibitors of Plasmodium falciparum (DD2) proliferation (AID 743345). Conditions: P. falciparum Dd2 in erythrocytes, SYBR Green DNA, 72 h; at 28.5 µM (top of the series) unless noted. The gist of the method:
(§1)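 Parasite DNA was quantified by SYBR Green I fluorescence (ex 485, em 535 nm) after overnight lysis in saponin/Triton buffer at room temperature. Cultures at 0.3% parasitemia and 2.5% hematocrit were first exposed to compound for 72 h at 37 C; signals were normalised to artemisinin (0.29 uM) and vehicle wells.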

The nature of assay [2]: qHTS profiling of the MIPE4 collection as inhibitors of Plasmodium falciparum (DD2) proliferation (Rep 2) (AID 743346). Conditions: P. falciparum Dd2 in erythrocytes, SYBR Green DNA, 72 h; at 28.5 µM (top of the series) unless noted. The gist of the method:
as §1
(qHTS replaces the single test concentration by a dilution series.)

Assay [3] is described as follows: qHTS profiling of the MIPE4 collection as inhibitors of Plasmodium falciparum (HB3) proliferation (AID 743347).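 Note: plate controls were DMSO vehicle wells for no effect and artemisinin wells for full effect.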 Conditions: P. falciparum HB3 in erythrocytes, SYBR Green DNA, 72 h; at 28.5 µM (top of the series) unless noted. The gist of the method:
as §1

A short description of assay [4]: High-throughput drug toxicity screening in the BPDCN cell line Gen2.2 (AID 1224824).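 Note: cells exposed to compounds for 48 h before reading.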 Conditions: Gen2.2 BPDCN cells; at 45.8 µM (top of the series) unless noted. The procedure, abridged:
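Gen2.2 cells, 500 per well in phenol red-free RPMI with 10% FBS, exposed to compounds 48 h at 37 C, 5% CO2; viability by CellTiter-Glo luminescence. Percent activity scaled to DMSO (100%) and 9.2 uM bortezomib final (0%).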

Assay [5] is described as follows: High-throughput drug toxicity screening in the BPDCN cell line Cal-1 (AID 1224825). Conditions: Cal-1 BPDCN cell viability, qHTS; at 45.8 µM (top of the series) unless noted. The procedure, abridged: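 CellTiter-Glo luminescence after 48 h compound exposure; percent activity scaled with DMSO as 100% and bortezomib (9.2 uM final) as 0%. Cal-1 cells seeded at 500/well in RPMI, 10% FBS, no phenol red.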

Assay [6] in a line: qHTS assay for measurement of the activity of small molecule inhibitors on Zika virus induced Caspase-3 activity in human iPSC derived neural progenitor cells (hNPCs) (AID 1224857; active = well fitted inhibition curve with a large enough effect; note: nearly all actives have a fitted effect of over 65% in size; note: potency is the fitted concentration of half-maximal effect). The procedure, abridged:
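Values are percent inhibition of virus-induced caspase-3/7 signal, scaled between uninfected cells and ZIKV-infected cells. Infection used 2 FFU/cell for 6 h after 1 h compound exposure.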

Assay [7] can be described thus: qHTS assay for measurement of the activity of small molecule inhibitors on Zika virus induced Caspase-3 activity in human astrocytoma cells (AID 1224859; active = well fitted inhibition curve with a large enough effect; note: potency is the fitted concentration of half-maximal effect). The procedure, abridged: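 Compound added 1 h pre-infection; ZIKV 2 FFU/cell on SNB-19 cells, 6 h, 37 C/5% CO2. Caspase-Glo 3/7 luminescence; values as % inhibition of ZIKV-induced caspase activity.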
Assay [8] is described as follows: qHTS Screen of the MIPE 4.0 Collection Against Ewings Sarcoma (RDES) (AID 1259252; active = well fitted inhibition curve with a large enough effect; note: potency is the fitted concentration of half-maximal effect; nearly all actives have a fitted effect of over 35% in size). The gist of the method:
(§2)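 Dose series incubated 48 h with cells in RPMI plus 5% FBS, glutamine and penicillin/streptomycin; cell viability then quantified via CellTiter-Glo.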

A short description of assay [9]: qHTS profiling of the MIPE4 collection as inhibitors of Plasmodium falciparum (3D7) proliferation (AID 743344).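 Note: scaled between DMSO vehicle wells and 0.29 µM artemisinin as full inhibition.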 Conditions: P. falciparum 3D7 in erythrocytes, SYBR Green DNA fluorescence, 72 h; at 28.5 µM (top of the series) unless noted. The gist of the method: as §1
Assay [10] can be described thus: qHTS Screen of the MIPE 4.0 Collection Against Ewings Sarcoma (TC32) (AID 1259256; active = well fitted inhibition curve with a large enough effect; note: nearly all actives have a fitted effect of over 45% in size; note: potency is the fitted concentration of half-maximal effect). The procedure, abridged:
as §2

Assay [11] can be described thus: qHTS Screen of the MIPE 4.0 Collection Against Ewings Sarcoma (TC71) (AID 1259253; active = well fitted inhibition curve with a large enough effect; note: nearly all actives have a fitted effect of over 40% in size; note: potency is the fitted concentration of half-maximal effect). The gist of the method: as §2
Assay [12] in a line: qHTS Screen of the MIPE 4.0 Collection Against Ewings Sarcoma (EW8) (AID 1259255; active = well fitted inhibition curve with a large enough effect; note: potency is the fitted concentration of half-maximal effect; nearly all actives have a fitted effect of over 35% in size). The gist of the method:
as §2

Regarding `C=CC(=O)Nc1cccc(Sc2nc(Nc3ccc(N4CCN(C)CC4)cc3)ncc2Cl)c1`, the parasite growth remaining, % of DMSO control (lower = more inhibition) in assay [1] worked out at 10.2%. In [2], the parasite growth, % of control (lower = inhibition) worked out at 6.26%. Also, the growth, % of control in assay [3] came out at 1.99%. In addition, the cell viability, % of control (lower = more cytotoxic) in assay [4] came out at 8.4%. The molecule also showed a viability (% of control) in assay [5] of 2.56%. Moreover, the Potency result in assay [6] and in assay [7] was “inactive” throughout. The Potency in assay [8] was 18.7 µM (active).
Consider `CSc1cccc(Nc2ncc3cc(-c4c(Cl)cccc4Cl)c(=O)n(C)c3n2)c1`, for which the parasite growth, % of DMSO control in assay [9] was 5.72%. Further, the parasite growth remaining, % of DMSO control (lower = more inhibition) in assay [1] turned out to be 13.9%. This molecule also had a parasite growth, % of control (lower = inhibition) in [2] of 9.88%. In assay [3], the growth, % of control was 9.92%. In addition, in [4], the cell viability, % of control (lower = more cytotoxic) worked out at 288%. Moreover, the viability (% of control) in assay [5] was determined as 34.2%. Also, the Potency result in assay [6] and in assay [7] was “inactive” each time. Besides, the Potency in [8] is 0.0935 µM (active).
Consider `O=C(NC[C@H](O)CO)c1ccncc1Nc1ccc(I)cc1F`, for which the parasite growth, % of DMSO control in assay [9] came to 60.9%. Further, the parasite growth remaining, % of DMSO control (lower = more inhibition) in [1] was determined as 101%. Also, the parasite growth, % of control (lower = inhibition) in [2] amounted to 56.7%. In assay [3], this molecule gave a growth, % of control of 54.8%. Further, in [4], the cell viability, % of control (lower = more cytotoxic) came out at 5.6%. In addition, the viability (% of control) in [5] came out at 12.1%. The Potency result in [6] and in assay [7] was “inactive” throughout. Also, the Potency in [8] was 18.7 µM (active).
Take `Oc1ccc(C=Cc2cc(O)cc(O)c2)cc1`: the parasite growth remaining, % of DMSO control (lower = more inhibition) in assay [1] was 96.9%. Further, the parasite growth, % of control (lower = inhibition) in assay [2] turned out to be 40.6%. The cell viability, % of control (lower = more cytotoxic) in assay [4] came out at 240%. The molecule further came in with a viability (% of control) in [5] of 39.4%. Moreover, the Potency in assay [6] was 11.8 µM (active); in [7], 6.62 µM (active); in assay [8] it was 18.7 µM (active); in [10], 18.7 µM (active).
`N=C1SC(=Cc2ccc(-c3ccc4c(c3)C(=O)NC4=O)o2)C(=O)N1c1ccc(Br)cc1` came in with a parasite growth, % of DMSO control in assay [9] of 9.09%. The parasite growth remaining, % of DMSO control (lower = more inhibition) in assay [1] worked out at 21.3%. This molecule gave a parasite growth, % of control (lower = inhibition) in assay [2] of 30.9%. In [3], this molecule yielded a growth, % of control of 9.17%. Besides, the cell viability, % of control (lower = more cytotoxic) in [4] worked out at 13.7%. In addition, in assay [5], the viability (% of control) was found to be 35.6%. Also, the Potency entry in assay [6] and in [7] was “inactive” in each case. In addition, in assay [11], the Potency is 20.9 µM (active).
`CN1N=C(N)c2cn([C@@H]3O[C@H](COP(=O)(O)O)[C@@H](O)[C@@H]3O)c3ncnc1c23` registered a parasite growth, % of DMSO control in [9] of 82.4%. Further, the parasite growth remaining, % of DMSO control (lower = more inhibition) in assay [1] worked out at 100%. The parasite growth, % of control (lower = inhibition) in assay [2] was 67.6%. For the same molecule, the growth, % of control in [3] came out at 98.6%. Besides, the cell viability, % of control (lower = more cytotoxic) in assay [4] was 199%. Moreover, the viability (% of control) in assay [5] came to 76.2%. For the same molecule, the Potency entry in assay [6] and in assay [7] was “inactive” throughout. Also, the Potency in [11] is 7.43 µM (active); in [12] it was 13.2 µM (active); in assay [10] it was 2.64 µM (active).
Consider `COc1cc([C@H]2Oc3cc([C@H]4Oc5cc(O)cc(O)c5C(=O)[C@H]4O)ccc3O[C@H]2CO)ccc1O`, for which, in assay [9], the parasite growth, % of DMSO control was 7.9%. The parasite growth remaining, % of DMSO control (lower = more inhibition) in assay [1] worked out at 18.5%. In addition, in assay [2], the parasite growth, % of control (lower = inhibition) stood at 16.1%. Further, the growth, % of control in assay [3] was found to be 12.9%. Also, in [4], the cell viability, % of control (lower = more cytotoxic) was found to be 181%. Further, in assay [5], the viability (% of control) is 85.4%. In addition, the Potency result in [6] and in assay [7] was “inactive” each time. Besides, the Potency in [11] is 14.8 µM (active); in [12], 9.35 µM (active); in [10], 16.6 µM (active).
`CCNC(=O)CCCC=CC[C@@H]1[C@H](C=CC(O)CCc2ccccc2)[C@@H](O)C[C@@H]1O` (some centres not stated) displayed a parasite growth, % of DMSO control in assay [9] of 63.1%. Besides, in assay [1], the parasite growth remaining, % of DMSO control (lower = more inhibition) turned out to be 127%. In assay [2], the parasite growth, % of control (lower = inhibition) was determined as 60.3%. The same molecule showed a growth, % of control in [3] of 74.9%. Also, in assay [4], the cell viability, % of control (lower = more cytotoxic) came out at 108%. This molecule also registered a viability (% of control) in assay [5] of 21%. For the same molecule, the Potency entry in assay [6], in assay [7], in assay [11] and in assay [10] was “inactive” throughout. For the same molecule, the Potency in [12] is 23.5 µM (active).
Take `CCCCCCOC(=O)N=C(N)c1ccc(NCc2nc3cc(C(=O)N(CCC(=O)OCC)c4ccccn4)ccc3n2C)cc1`: the parasite growth, % of DMSO control in [9] came out at 9.57%. The parasite growth remaining, % of DMSO control (lower = more inhibition) in assay [1] was 28.2%. In assay [2], the parasite growth, % of control (lower = inhibition) is 16%. In assay [3], this molecule yielded a growth, % of control of 7.43%. For the same molecule, the cell viability, % of control (lower = more cytotoxic) in [4] was 274%. Also, in assay [5], the viability (% of control) was 17.1%. For the same molecule, the Potency entry in assay [6] and in [7] was “inactive” in each case. Besides, the Potency in [11] is 20.9 µM (active); in assay [12] it was 8.33 µM (active); in assay [10], 7.43 µM (active).
